We go through 69 sequences from PubChem BioAssay AID1508600 (Functional Genomics Laboratory (NCATS/FGL), 2020).

The campaign covered roughly 53,000 sequences. About 3,700 (7%) were called active. The sample as a whole holds a higher share of actives than the screen did. A number with no mark means an inactive call.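 The calls were made as follows: active = gene knockdowns whose robust z-score for IL-1 alpha signal is at least 2 or at most -2, so actives lie on both sides; inactive = the rest.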

A short description of this test: Components of the Cytosolic LPS Sensing Pathway: Gene Identification via Genome-wide siRNA Screen.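 Also: robust z of the log signal after scaling to non-targeting control siRNA wells of the plate.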 As to conditions: RAW264.7 macrophages, IL-1a HTRF, actives lie on both sides, screened at 100 nM (by protocol), cells primed 5 h with Pam3CSK4 first. Put shortly:
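Read-out: IL-1a HTRF on supernatant, divided by plate negative-control median ×100, log-transformed and converted to robust z-score. Cells were RAW264.7 given 100 nM siRNA, Pam3CSK4-primed 5 hours, then LipidA-transfected 24 hour.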
On the technique in general: TR-FRET usually uses a lanthanide donor and a delayed reading to cut background.
Consider GGUGUCCAUGCUAGCUGUATT against Best2, for which the z-score was 2.97 (active).

Consider GGGUUCAAAACUAUGGAUATT against Stk26, for which the z-score was 0.575. For CCCGAGAAUACACCAUCAATT against Rpl31 the value was 0.347. CCAGGACCUUAUCAGGUUUTT against Idh2: the z-score was 2.44 (active). Next, GCGAUUCUGUAAAGAGCGCTT against Nme1: 1.9; GGCCCUGUGUUUAUCAAAGTT against Cntn3: 0.814.

Consider “GGACAGAUGAAGCUGCAUUTT against S100a4”, for which the z-score was -0.422. Next, CGCUCGUUACCUAAAGCAGTT against Nwd1: -2.78 (active); CCCUUUCCUAUUUGUUAUGTT against Serpinb3d: 0.754. For GCGAUUAAGUCUGAAUUGUTT against Cd93 the value was 0.425; for “AACUUUCUCAUUCUUACUGTT against Olfr961”, -1.22; for GUGGGAAUUCUGAAAAAUATT against Vmn1r231, 0.301. Next, GGAGAUCUUAGCAAAGUAUTT against Degs1: 2.41 (active).

For the sequence GGGACUACCAUUUGUUAAUTT against Tktl1, the z-score is 0.751.

Regarding GGAACCUUUCAGAAAUAUATT against Calhm5, the z-score is -0.53.

On to GCCUGUAGCAGAGAACUUUTT against Tmem59l, for which the z-score was 1.1. For GGGAUGUGUCCUGACUUUUTT against Zfp941 the value was -0.402; for GGACACAGACAAUGAAAUGTT against Fetub, -2.35 (active); for GCUCAACAGGCUCAACUACTT against Cndp2, 0.492.

Consider GGUGUCUUUACGUCUCCCATT against Neto1, for which the z-score is -2.56 (active). Next, GGCCAAGUUCCUUUGCAUATT against Lacc1: 0.274; GCCAAGAUGGUUAAAUACCTT against Ankrd34b: -1.64; GGCAAAAUAAAGCUUAAGGTT against Robo3: -0.517.

For GGCCAUGGAAAAAUCUCAGTT against Dtna, the z-score is 0.557. For CCUCAAAUGGCCACACACUTT against Kcnj11 the value was -1.27; for GCGAUUGAGAGGCUACACUTT against Pigb, 0.402; for GGAUGUCUGACUCAGGUCUTT against Olfr829, 0.0622. Next, GGAAAAACUGAGAAAACUUTT against Lyrm1: -2.41 (active); GGACAUCAAGAAGGACAAATT against Ppp2r5d: 0.874. Regarding GCUGAAUGCGACAUUUAUATT against Hk2, the z-score was 0.668.

On to GCUACAGGAUAAGUCCAAUTT against Kpnb1, for which the z-score was -2.01 (active). Next, GGGUCAUCCAAAUGGUUUGTT against Grm6: 0.323; CCCUAACAUACUGGAGCUATT against Erfe: 3.56 (active); GCACAAAUCUGGUAAGUCATT against Gtf2h1: 0.474.

As to GGAUCAGGAGCUGUUUGGATT against Adamtsl4, the z-score is 1.05.

GGAGGGAGUAUCCAUGUCATT against Nr2c2: the z-score is 0.209. Next, GCUAAGAUUCCUUCCAGUATT against Adm2: 0.98; CCCGAGAACAUCUUGUACGTT against Rps6ka4: 2.69 (active); GGAUGCUGACAACAUAUACTT against Plk3: -0.726.

Take GCCGAACGUGUUUAAACUCTT against Psd3: the z-score was 0.0404.

On to GGUUGCUCACUCAUUUAACTT against Pa2g4, for which the z-score is 2.18 (active). Next, GGUAAACCUGCCAAUUUUGTT against Ovch2: 1.54; GGUUCUGAAAGAGUGUUAGTT against Htatsf1: -1.58; GGAAGGUCAUGUGAAUAUCTT against A930002I21Rik: -1.6.

Regarding GGGAUCAUAAAGAUAACUUTT against Fasn, the z-score is 2.2 (active). Next, GGUGAAGAGUGAUUUUAAUTT against Il10: 1.03; CCUGAACGUGAGUGGAGAATT against Man1c1: -0.8. For GGCCUUGGCAAUUAUUUGUTT against Syap1 the value was -0.0759; for GGCAUUCCUCUUGAAUAUUTT against Dck, -0.805; for “GGAGCUGAGGAAUUGAUCCTT against Pudp”, -1.97. Next, CCCUGCUCUCACUUGUUUATT against Olfr643: -0.446; GGAAUAUGCCCAAGUUUUUTT against Ctnna1: 2.86 (active); GGUGGAUGAGUUGUUCCUUTT against Adck5: 0.637. For GCAAAGGAUCGCUUGAAAATT against Mrpl40, the z-score is -1.15. Next, CCUUUAGAGGAAUUCACUUTT against Npas2: -0.576; GGAAACAUGUCCUCACACATT against Top3b: 1.41; CCGCUAGACAAAUUUUGCCTT against Slc6a2: 1.45. For GGGAGAUUGCAUUUGGAGCTT against Olfr678 the value was 0.317; for GGUGCUCAUGCAGGUCCAUTT against Slc25a25, -0.356; for CGUGGAGAGAUCAAUCCCGTT against Adad1, -2.01 (active). For CCUGGUGCUAUGGACUAAATT against Tectb the value was -1.15; for GGUAGAAACUGACCACAUATT against Aifm1, 0.917; for “GGACAUCCUCUUACAGUGGTT against Zg16”, 0.333.

Turning to GGUACCGGAGUCUGAAACATT against Drp2, the z-score was -2.53 (active). For GGAAACACCAGAGAAGUCCTT against Etf1 the value was -0.56; for GCCUGGUACAGAACCAGUATT against Ntsr2, 0.547. For CCUUCAUUCUCAUGUGACCTT against Psat1 the value was -1.2. Next, GGAAGACACUGGUUUCCAATT against 1700067P10Rik: 2.62 (active); CCGUUGGAGGUAAUUAGGATT against Dot1l: 0.463.
